Common to all, as to assay: pooled miR-30 sensor sort-seq; sequence = guide strand
What all share (conditions): shRNA

The target in assay [1] is ZNF77.
Assay [2] concerns the target ZNF829.
In assay [3] the target is ZNF718.
The target in assay [4] is ZNF708.
The target in assay [5] is ZNF836.
Further: reference of the scale not given here.

In the case of TAAAGTAAGTGGGACATCCGAA, the sensor-assay potency score (higher = more potent) in assay [1] is -0.639.
With TGAACTACAACTAAAAGCCTTG, the sensor-assay potency score (higher = more potent) in assay [2] is -0.242.
In turn, TAATACATAAAGGTCTTCCCAC registered a sensor-assay potency score (higher = more potent) in assay [1] of -0.234.
Sequence TAATTCTATTATAACCACCTTT returned a sensor-assay potency score (higher = more potent) in assay [3] of -0.203.
In turn, TTACGGTTGAACACTCTCCCAG registered a sensor-assay potency score (higher = more potent) in assay [1] of -0.487.
In assay [4], TTTTCTAGTAAGAATTATCTTA registered a sensor-assay potency score (higher = more potent) of -0.389.
Take TTTTGTCTGAAGATCTTGCCAC: the sensor-assay potency score (higher = more potent) in assay [5] was 0.166.
On to TTCGGTAGGGTAACTCTTGTGC, for which the sensor-assay potency score (higher = more potent) in assay [1] was determined as 0.248.
On the same count and under the same terms, then TATGTCACAGATGCTGTCCTTG, with -0.213.
Consider TTCTTCACATTCATAGAGCTTC, for which the sensor-assay potency score (higher = more potent) in assay [2] was -0.0675.
TAAATGTAACAATCCAAGGAGG yielded a sensor-assay potency score (higher = more potent) in assay [1] of -0.849.
As for TTGTAGAAGTTCATCATGCATT, the sensor-assay potency score (higher = more potent) in assay [2] is -0.541.
TTCCACATTTCTGACATTCATA: the sensor-assay potency score (higher = more potent) in assay [1] is -1.1.
Turning to TTGAATAAGTTCTGAGCTCTGA, the sensor-assay potency score (higher = more potent) in assay [2] amounted to 0.585.
TTAGGTACAAAATAAGTGCTAT: the sensor-assay potency score (higher = more potent) in assay [1] worked out at 0.0583.
For the sequence TACAATTTCTTCATCATTGGAT, the sensor-assay potency score (higher = more potent) in assay [1] was determined as 0.581.
Take TAATATTTTGGTCTCACACATT: the sensor-assay potency score (higher = more potent) in assay [2] was -1.12.
As for TTATCTTATGATTCGTAAGGTT, the sensor-assay potency score (higher = more potent) in assay [4] was -0.564.
The sequence TACTGTGATGTCTTCCAGCTTT came in with a sensor-assay potency score (higher = more potent) in assay [4] of -0.106.
Consider TATCTTATCTTATCTTTGTTTG, for which the sensor-assay potency score (higher = more potent) in assay [3] is -1.2.
In assay [1], TTTTCTCCAAAAATAGACCAGG had a sensor-assay potency score (higher = more potent) of -0.35.
With TTCATCTGTATGGATTCTCTGA, the sensor-assay potency score (higher = more potent) in assay [2] worked out at 0.0212.
TTTACCAGTGTGAATCCTCTGA came in with a sensor-assay potency score (higher = more potent) in assay [2] of 0.327.
As for TTATGTGTCGTAAGAGTTGTGG, the sensor-assay potency score (higher = more potent) in assay [3] is 0.343.
The same measure, in the same setting: the same measure for TCTATTATAACCACCTTTCTGC: -0.0639.
In turn, TACTTGACTGAAATGTCTCTTC gave a sensor-assay potency score (higher = more potent) in assay [2] of 0.284.

(Values after the OligoGym collection.)
